# From PubChem BioAssay AID1035475 (Broad Institute, 2014)
# Results with a measured potency or affinity are listed apart. Results filed as inconclusive are left out. Activity calls are given as the source filed them.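 The calls were made as follows: active = fluorescent signal drops by 40% or more, counted as a hit; inconclusive = no clear call, values can overlap the other calls; inactive = the rest, including any activity in the opposite direction.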
# Assay: inhibitors of fibronectin matrix deposition, dose response, AH1F cells, Alexa488-FN fluorescence, cherry-picks (AID 1035475);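 also: AH1F fibroblasts incorporating labeled fibronectin into their extracellular matrix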
# Conditions: AH1F fibroblasts, overnight; series mostly up to 35 µM
row,SMILES,outcome
1,C[C@H]1CN([C@@H](C)CO)C(=O)c2cc(-c3ccccc3)cnc2O[C@H]1CN(C)C(=O)c1cccc(F)c1,inactive
2,C[C@H](O)C#Cc1ccc2c(c1)O[C@H](CN(C)C)[C@H](C)CN([C@H](C)CO)S2(=O)=O,inactive
3,OC(CNC1CCCc2ccccc21)COc1c(Cl)cccc1Cl (stereo not given),inactive
4,C[C@H](CO)N1C[C@H](C)[C@H](CN(C)C(=O)c2cccc(F)c2)Oc2ncc(-c3ccccc3)cc2C1=O,inactive
5,COCC(=O)Nc1ccc2c(c1)C(=O)N(C)[C@H]1CC[C@H](CC(=O)NCc3ccccc3Cl)O[C@@H]1CO2,inactive
6,COc1ncccc1C(=O)NC1CCCc2c1cnn2-c1ccc(C)c(C)c1 (stereo not given),inactive
7,CO[C@@H]1CN(C)C(=O)c2cc(NC(=O)Nc3ccc(Cl)c(Cl)c3)ccc2OC[C@H](C)NC[C@H]1C,inactive
8,COc1ccccc1N(CC(=O)N(CC(C)C)CC(C)C)S(=O)(=O)c1cccs1,inactive
9,CN(C)C(=O)c1ccc(-c2ccc3c(c2)[C@@H]2[C@@H](CCN2C(=O)c2ccc(F)cc2)[C@@H](CO)N3C)cc1,inactive
10,CO[C@H]1CN(C)C(=O)c2ccc(NC(=O)Nc3cc(Cl)cc(Cl)c3)cc2OC[C@H](C)NC[C@@H]1C,inactive
11,C[C@H]1CN([C@@H](C)CO)C(=O)c2cc(NC(=O)CCCN(C)C)ccc2O[C@H]1CN(C)Cc1ccc(-c2ccccc2)cc1,inactive
12,CO[C@H]1CN(C)C(=O)c2ccc(NC(=O)c3ccc(-c4ccccc4)cc3)cc2OC[C@H](C)NC[C@H]1C,inactive
13,COCC(=O)Nc1ccc2c(c1)C(=O)N(C)[C@@H]1CC[C@H](CC(=O)NCc3ccccc3Cl)O[C@@H]1CO2,inactive
14,CCOC(=O)c1cnc(SCc2nc(N)nc(Nc3ccc(OC)cc3)n2)nc1N,inactive
15,C[C@@H]1CN([C@@H](C)CO)C(=O)c2cccc(NC(=O)Nc3ccc(C(F)(F)F)cc3)c2O[C@H]1CN(C)C(=O)Nc1cccc2ccccc12,inactive
16,C[C@H](CO)N1C[C@H](C)[C@H](CN(C)C)Oc2cc(C#C[C@@H](C)O)ccc2S1(=O)=O,inactive
17,COc1cccc(-c2ccc3c(c2)[C@@H]2[C@@H](CCN2S(=O)(=O)c2cccc(OC)c2)[C@@H](CO)N3)c1,inactive
18,CC(C)Cc1nnc(NC(=O)CSc2nc(N)cc(=O)[nH]2)s1,inactive

row,SMILES,outcome
1,CN1c2ccc(-c3ccccc3)cc2[C@@H]2[C@@H](CCN2C(=O)CN2CCOCC2)[C@@H]1CO,inactive
2,CC1CN(C(=O)c2cc3c(=O)n4ccccc4nc3n2C)CC(C)O1 (stereo not given),inactive
3,COC(=O)C[C@@H]1CC[C@H]2[C@@H](COc3ccc(NC(=O)Cc4cccs4)cc3C(=O)N2C)O1,inactive
4,CO[C@@H]1CN(C)C(=O)c2cc(NC(=O)Nc3cc(Cl)cc(Cl)c3)ccc2OC[C@H](C)NC[C@@H]1C,inactive
5,Cc1oc2ccc(O)cc2c1C(=O)c1ccc(Br)cc1,inactive
6,COc1cccc(S(=O)(=O)N2CC[C@@H]3[C@H]2c2cc(-c4ccc(C#N)cc4)ccc2N[C@@H]3CO)c1,inactive
7,CCOc1ccccc1NC(=O)c1c(NC(=O)CCC(=O)O)sc2c1CCCCC2,inactive
8,C[C@@H]1CN([C@H](C)CO)C(=O)c2cc(-c3ccccc3)cnc2O[C@H]1CN(C)Cc1ccccc1,inactive
9,C[C@@H]1CN([C@@H](C)CO)C(=O)c2cc(-c3ccccc3)cnc2O[C@H]1CN(C)Cc1ccccc1,inactive
10,COc1cccc(-c2ccc3c(c2)[C@H]2[C@H](CCN2S(=O)(=O)c2cccc(OC)c2)[C@H](CO)N3)c1,inactive
11,NC(=O)C1=C[C@H](c2coc3ccccc3c2=O)C[C@H](OCCCCO)O1,inactive
12,Cc1cc(C)c(S(=O)(=O)Nn2cnnc2)c(C)c1,inactive
13,C[C@H](O)C#Cc1ccc2c(c1)O[C@@H](CN(C)C)[C@H](C)CN([C@H](C)CO)S2(=O)=O,inactive
14,O=C(Nc1ccc(Cl)cc1)N1C[C@H]2[C@@H](c3ccccc31)[C@H](CO)N2CC1CCCC1,inactive
15,CCc1nc2c(OCCc3cccc(OC)c3)cccn2c1N(C)C(=O)c1ccc(C)cc1,inactive
16,CCN1CCN(C(c2ccccc2)c2nnnn2Cc2ccccc2)CC1 (stereo not given),inactive
17,C[C@@H]1CN([C@H](C)CO)C(=O)c2cc(NC(=O)C3CCCCC3)ccc2O[C@@H]1CN(C)Cc1ccc(-c2ccccc2)cc1,inactive
